Some of the results follow. The true hit rate is not given.
Molecular target: furin, P09958
Experiment: furin cleavage Z-score vs untreated control; higher = more cleavage, active = 3.5 or more, inactive = 1 or less, 8 variable residues between constant flanks
Summary of the method: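 The cleavage Z-score was derived for purified furin acting on 8-mer peptides held on magnetic beads and fused to a cDNA oligonucleotide. Digests lasted 7.5, 15 or 30 min at 1:10 enzyme:substrate in 50 mM HEPES pH 7.5 with CaCl2 and NaCl. Sequencing counts of released DNA, log-transformed against furin-free reactions, were lowess-adjusted and scaled by median absolute deviation.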

Chain of furin, P09958 (P09958 whole entry): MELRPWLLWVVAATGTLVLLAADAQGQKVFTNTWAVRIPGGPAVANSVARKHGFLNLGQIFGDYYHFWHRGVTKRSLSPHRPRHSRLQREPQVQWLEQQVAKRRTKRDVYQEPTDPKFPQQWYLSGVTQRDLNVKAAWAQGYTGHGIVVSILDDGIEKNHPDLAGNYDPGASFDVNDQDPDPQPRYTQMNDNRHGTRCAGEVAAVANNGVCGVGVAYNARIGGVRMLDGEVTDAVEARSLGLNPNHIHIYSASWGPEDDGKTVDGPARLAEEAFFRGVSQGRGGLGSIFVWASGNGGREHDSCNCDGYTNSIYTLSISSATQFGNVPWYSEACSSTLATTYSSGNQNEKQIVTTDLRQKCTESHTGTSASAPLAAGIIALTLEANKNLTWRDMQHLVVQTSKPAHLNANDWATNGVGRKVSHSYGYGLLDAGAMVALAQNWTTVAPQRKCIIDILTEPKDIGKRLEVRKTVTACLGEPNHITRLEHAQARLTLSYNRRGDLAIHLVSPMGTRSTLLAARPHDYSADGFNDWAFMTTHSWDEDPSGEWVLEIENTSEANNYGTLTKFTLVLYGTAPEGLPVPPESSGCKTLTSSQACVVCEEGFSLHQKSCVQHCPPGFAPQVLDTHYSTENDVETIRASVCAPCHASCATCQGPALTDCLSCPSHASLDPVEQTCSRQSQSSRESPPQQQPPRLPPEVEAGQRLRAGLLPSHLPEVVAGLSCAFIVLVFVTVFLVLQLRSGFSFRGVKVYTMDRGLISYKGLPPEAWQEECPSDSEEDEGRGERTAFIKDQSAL

## CAGKFLADGGAGNASASA [HC809]
7.5 min
  furin cleavage Z-score: -1.28 (inactive)
15 min
  furin cleavage Z-score: -0.358 (inactive)
30 min
  furin cleavage Z-score: -0.637 (inactive)

## CAYLVAYQATAGNASASA [HC953]
7.5 min
  furin cleavage Z-score: -0.934 (inactive)
15 min
  furin cleavage Z-score: -0.739 (inactive)
30 min
  furin cleavage Z-score: -1.07 (inactive)

## CALIVFPDLGAGNASASA [HC1450]
7.5 min
  furin cleavage Z-score: -0.678 (inactive)
15 min
  furin cleavage Z-score: -1.11 (inactive)
30 min
  furin cleavage Z-score: -0.0519 (inactive)

## CARRRRHEGPAGNASASA [FS-2233]
7.5 min
  furin cleavage Z-score: 3.52 (active)
15 min
  furin cleavage Z-score: 4.96 (active)
30 min
  furin cleavage Z-score: 4.69 (active)

## CARRRRPGGPAGNASASA [FS-2792]
7.5 min
  furin cleavage Z-score: -0.8 (inactive)
15 min
  furin cleavage Z-score: -0.454 (inactive)
30 min
  furin cleavage Z-score: 0.146 (inactive)

## CARRRRHRSYAGNASASA [FS-2078]
7.5 min
  furin cleavage Z-score: 6.85 (active)
15 min
  furin cleavage Z-score: 11.1 (active)
30 min
  furin cleavage Z-score: 9.14 (active)

## CARRRRASAPAGNASASA [FS-3062]
7.5 min
  furin cleavage Z-score: 7.44 (active)
15 min
  furin cleavage Z-score: 6.83 (active)
30 min
  furin cleavage Z-score: 5.33 (active)

## CARRRRHSPPAGNASASA [FS-2453]
7.5 min
  furin cleavage Z-score: 5.59 (active)
15 min
  furin cleavage Z-score: 8.37 (active)
30 min
  furin cleavage Z-score: 6.78 (active)

## CARCTTPCSGAGNASASA [HC1953]
7.5 min
  furin cleavage Z-score: -0.496 (inactive)
15 min
  furin cleavage Z-score: -1.94 (inactive)
30 min
  furin cleavage Z-score: -0.955 (inactive)

## CAENVTSTWVAGNASASA [HC2181]
7.5 min
  furin cleavage Z-score: 0.856 (inactive)
15 min
  furin cleavage Z-score: -1.06 (inactive)
30 min
  furin cleavage Z-score: 0.371 (inactive)

## CAPGGGQIVGAGNASASA [HC173]
7.5 min
  furin cleavage Z-score: -0.67 (inactive)
15 min
  furin cleavage Z-score: -2.32 (inactive)
30 min
  furin cleavage Z-score: 0.322 (inactive)

## CAVVVTSTWVAGNASASA [HC2150]
7.5 min
  furin cleavage Z-score: -0.0276 (inactive)
15 min
  furin cleavage Z-score: -0.308 (inactive)
30 min
  furin cleavage Z-score: -1.74 (inactive)

## CAEVVTSLWVAGNASASA [HC2205]
7.5 min
  furin cleavage Z-score: 0.73 (inactive)
15 min
  furin cleavage Z-score: -1.3 (inactive)
30 min
  furin cleavage Z-score: -0.955 (inactive)

## CAACTTPCSGAGNASASA [HC1943]
7.5 min
  furin cleavage Z-score: -1.45 (inactive)
15 min
  furin cleavage Z-score: -0.341 (inactive)
30 min
  furin cleavage Z-score: -0.2 (inactive)

## CASTPCSAMLAGNASASA [HC2546]
7.5 min
  furin cleavage Z-score: 1.06
15 min
  furin cleavage Z-score: 0.507 (inactive)
30 min
  furin cleavage Z-score: -0.199 (inactive)

## CARSTRFAATAGNASASA [FS-2188]
7.5 min
  furin cleavage Z-score: -0.54 (inactive)
15 min
  furin cleavage Z-score: -0.334 (inactive)
30 min
  furin cleavage Z-score: 1.52

## CARHHRAAATAGNASASA [FS-2142]
7.5 min
  furin cleavage Z-score: -0.187 (inactive)
15 min
  furin cleavage Z-score: 1.63
30 min
  furin cleavage Z-score: 1.18

## CARRRRLLIKAGNASASA [FS-2597]
7.5 min
  furin cleavage Z-score: -0.832 (inactive)
15 min
  furin cleavage Z-score: -0.657 (inactive)
30 min
  furin cleavage Z-score: -0.82 (inactive)

## CARRRRHTFKAGNASASA [FS-2374]
7.5 min
  furin cleavage Z-score: 6.02 (active)
15 min
  furin cleavage Z-score: 8.84 (active)
30 min
  furin cleavage Z-score: 8.36 (active)

## CARSRRVQCHAGNASASA [FS-2091]
7.5 min
  furin cleavage Z-score: -0.135 (inactive)
15 min
  furin cleavage Z-score: -0.538 (inactive)
30 min
  furin cleavage Z-score: -0.773 (inactive)

## CARSRRHSPHAGNASASA [FS-2462]
7.5 min
  furin cleavage Z-score: 9.64 (active)
15 min
  furin cleavage Z-score: 10.4 (active)
30 min
  furin cleavage Z-score: 9.06 (active)

## CARRRRAAATAGNASASA [FS-2784]
7.5 min
  furin cleavage Z-score: 8.16 (active)
15 min
  furin cleavage Z-score: 6.75 (active)
30 min
  furin cleavage Z-score: 5.42 (active)

## CAVVCCSMSCAGNASASA [HC2100]
7.5 min
  furin cleavage Z-score: -1.04 (inactive)
15 min
  furin cleavage Z-score: -1.97 (inactive)
30 min
  furin cleavage Z-score: -0.294 (inactive)

## CAKSPRRTRSAGNASASA [FS-1351]
7.5 min
  furin cleavage Z-score: 5.21 (active)
15 min
  furin cleavage Z-score: 4.36 (active)
30 min
  furin cleavage Z-score: 2.84

## CANDARRTRSAGNASASA [FS-693]
7.5 min
  furin cleavage Z-score: 6.7 (active)
15 min
  furin cleavage Z-score: 7.77 (active)
30 min
  furin cleavage Z-score: 7.39 (active)

## CAESTTPCSGAGNASASA [HC1977]
7.5 min
  furin cleavage Z-score: -0.591 (inactive)
15 min
  furin cleavage Z-score: 0.488 (inactive)
30 min
  furin cleavage Z-score: -0.368 (inactive)

## CAGTTDRSGAAGNASASA [HC419]
7.5 min
  furin cleavage Z-score: 1
15 min
  furin cleavage Z-score: 2.15
30 min
  furin cleavage Z-score: -0.141 (inactive)

## CALPYIEQGMAGNASASA [HC1018]
7.5 min
  furin cleavage Z-score: -0.393 (inactive)
15 min
  furin cleavage Z-score: -0.653 (inactive)
30 min
  furin cleavage Z-score: 2.95

## CALRLRKGRSAGNASASA [FS-613]
7.5 min
  furin cleavage Z-score: 2.52
15 min
  furin cleavage Z-score: 2.83
30 min
  furin cleavage Z-score: 0.738 (inactive)

## CAEQGRQGRSAGNASASA [FS-416]
7.5 min
  furin cleavage Z-score: -1.07 (inactive)
15 min
  furin cleavage Z-score: -0.0349 (inactive)
30 min
  furin cleavage Z-score: 0.708 (inactive)

## CALRSRSGRSAGNASASA [FS-57]
7.5 min
  furin cleavage Z-score: 4.75 (active)
15 min
  furin cleavage Z-score: 5.58 (active)
30 min
  furin cleavage Z-score: 4.32 (active)

## CALRSRWGRSAGNASASA [FS-1370]
7.5 min
  furin cleavage Z-score: 6.03 (active)
15 min
  furin cleavage Z-score: 5.71 (active)
30 min
  furin cleavage Z-score: 6.06 (active)

## CAQDPRSGRSAGNASASA [FS-846]
7.5 min
  furin cleavage Z-score: 0.797 (inactive)
15 min
  furin cleavage Z-score: -0.812 (inactive)
30 min
  furin cleavage Z-score: -0.37 (inactive)

## CAQQHRQGRSAGNASASA [FS-1391]
7.5 min
  furin cleavage Z-score: 6.09 (active)
15 min
  furin cleavage Z-score: 6.71 (active)
30 min
  furin cleavage Z-score: 6.63 (active)

## CAQRERSGRSAGNASASA [FS-1057]
7.5 min
  furin cleavage Z-score: 4.28 (active)
15 min
  furin cleavage Z-score: 6.49 (active)
30 min
  furin cleavage Z-score: 6.16 (active)

## CATNSRGENCAGNASASA [HC1504]
7.5 min
  furin cleavage Z-score: 0.0549 (inactive)
15 min
  furin cleavage Z-score: 0.267 (inactive)
30 min
  furin cleavage Z-score: 0.425 (inactive)

## CATTPCSGSAAGNASASA [HC1923]
7.5 min
  furin cleavage Z-score: 0.77 (inactive)
15 min
  furin cleavage Z-score: -1.08 (inactive)
30 min
  furin cleavage Z-score: -0.465 (inactive)

## CATGDFDSVIAGNASASA [HC883]
7.5 min
  furin cleavage Z-score: -0.133 (inactive)
15 min
  furin cleavage Z-score: -1.34 (inactive)
30 min
  furin cleavage Z-score: -0.511 (inactive)

## CAGSFRGKRSAGNASASA [FS-1206]
7.5 min
  furin cleavage Z-score: 11.1 (active)
15 min
  furin cleavage Z-score: 11.4 (active)
30 min
  furin cleavage Z-score: 8.01 (active)

## CANLMRPKRSAGNASASA [FS-137]
7.5 min
  furin cleavage Z-score: 11.8 (active)
15 min
  furin cleavage Z-score: 11.3 (active)
30 min
  furin cleavage Z-score: 8.61 (active)

## CANRGIGKRSAGNASASA [FS-65]
7.5 min
  furin cleavage Z-score: 7.18 (active)
15 min
  furin cleavage Z-score: 8.2 (active)
30 min
  furin cleavage Z-score: 7.79 (active)

## CAKRRLQKRSAGNASASA [FS-1638]
7.5 min
  furin cleavage Z-score: 11.7 (active)
15 min
  furin cleavage Z-score: 9.73 (active)
30 min
  furin cleavage Z-score: 9.24 (active)

## CAGSFRSLRSAGNASASA [FS-433]
7.5 min
  furin cleavage Z-score: -0.832 (inactive)
15 min
  furin cleavage Z-score: -0.397 (inactive)
30 min
  furin cleavage Z-score: -0.333 (inactive)

## CACQRGYKGVAGNASASA [HC1166]
7.5 min
  furin cleavage Z-score: -1.45 (inactive)
15 min
  furin cleavage Z-score: -3.75 (inactive)
30 min
  furin cleavage Z-score: -2.51 (inactive)
